# Laboratory results reported in PubChem BioAssay.
# Where “and” joins values, the source holds several entries; their conditions need not be identical. Equal entries are not always repeated. Calls of active or inactive are those of the source. Unless noted, no stated cut-off is given here; in the data, active means inhibition above about 80%; inactive means the rest.
# What was measured:
# [1] = sensitizers of A549 cells to miR-34 induction, primary screen, imaging, A549 dox-inducible miR-34, nuclei and caspase counts (AID 1347080;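 active means compounds whose cell count with miR-34 switched on is under 0.7 times the count with it off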); conditions: A549 miR-34 inducible, Hoechst nuclei count, 48 h
# [2] = survival rescue of mitochondrial mutant cells in low glucose, primary screen, MELAS cybrids, Rieske KO mouse fibroblasts, CellTiter-Glo (AID 1508586;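 active means mean z-score across replicates of 1.96 or higher in either the MELAS or the Rieske mutant cell line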;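 further: z relative to plate mean and SD of compound and empty wells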)
# [3] = LFS_MB_P medulloblastoma growth inhibition, cell-based, chromothripsis tumors, cisplatin or BGB combos (AID 1671449); conditions: LFS_MB_P medulloblastoma cells;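 further: cells exposed for 96 hours; 0% = vehicle DMSO and 100% = killing by high DMSO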
# [4] = HDN33 neuroblastoma growth inhibition, cell-based, chromothripsis tumors, cisplatin or BGB combos (AID 1671450); conditions: HDN33 neuroblastoma cells, stronger effect = higher value;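 further: cells exposed to compound for four days; 0% = vehicle DMSO and 100% = cell killing by high DMSO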
# [5] = ICB984 medulloblastoma cell growth inhibition, synergistic combos for chromothripsis tumors, cisplatin or BGB combos (AID 1671451; call rule not given here;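 further: cells exposed for 96 hours before readout; 0% = vehicle DMSO and 100% = killing by high DMSO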); conditions: ICB984 medulloblastoma cells, drug combinations, stronger effect = higher value
# [6] = LFS_MB_1R medulloblastoma cell growth inhibition, synergistic combos for chromothripsis tumors, cisplatin or BGB combos (AID 1671452); conditions: LFS_MB_1R medulloblastoma cells, stronger effect = higher value;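 further: cells exposed for 96 hours before readout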
# [7] = HTB85 osteosarcoma cell growth inhibition, synergistic combos for chromothripsis tumors, BGB or cisplatin IC20 combos (AID 1671453); conditions: HTB85 osteosarcoma cells, drug combinations, stronger effect = higher value;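 further: cells exposed for 96 hours before readout; 0% = vehicle DMSO and 100% = high DMSO killing control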
# [8] = CRL2098 osteosarcoma cell growth inhibition, synergistic combos for chromothripsis tumors, BGB or cisplatin IC20 combos (AID 1671454); conditions: CRL2098 osteosarcoma cells, drug combinations, stronger effect = higher value;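 further: cells exposed for 96 h before readout; 0% = vehicle DMSO and 100% = killing by high DMSO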
# [9] = HD-MB03 medulloblastoma cell growth inhibition, synergistic combos for chromothripsis tumors, BGB or cisplatin IC20 combos (AID 1671455; in the data active means inhibition above about 83%;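 further: 0% = vehicle DMSO and 100% = high DMSO as cytotoxic control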); conditions: HD-MB03 medulloblastoma cells, stronger effect = higher value
# [10] = UWB1.289 ovarian carcinoma cell growth inhibition, synergistic combos for chromothripsis tumors, BGB or cisplatin combos (AID 1671456); conditions: UWB1.289 ovarian carcinoma cells, stronger effect = higher value;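 further: cells exposed to compound for four days; 0% = vehicle DMSO and 100% = killing by high DMSO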
# [11] = LFS_MB_2R medulloblastoma cell growth inhibition, synergistic combos for chromothripsis tumors, cisplatin combos (AID 1671457); conditions: LFS_MB_2R medulloblastoma cells, stronger effect = higher value;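 further: cells exposed to compound for four days before readout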
# [12] = MDA-MB-436 breast carcinoma cell growth inhibition, synergistic combos for chromothripsis tumors, BGB or cisplatin combos (AID 1671458; call rule not given here;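 further: cells exposed for 96 hours; 0% = vehicle DMSO and 100% = killing by high DMSO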); conditions: MDA-MB-436 breast carcinoma growth inhibition, drug combinations, stronger effect = higher value
# [13] = UWB1.289_BRCA1 ovarian cancer growth, cell-based, BGB or cisplatin combinations (AID 1671459); conditions: UWB1.289 BRCA1 ovarian carcinoma, drug combinations, stronger effect = higher value
# [14] = human astrocyte viability loss, single and combined drugs, cytotoxicity control for chromothriptic childhood tumor combination screen, cell-based, BGB or cisplatin IC20 combos (AID 1671460); conditions: Human astrocytes, drug combinations, stronger effect = higher value;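 further: cells exposed to compounds for 96 hours before viability readout; 0% = vehicle and 100% = killing control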
# [15] = growth inhibition of BT084 medulloblastoma cells, cell-based, ICGC_MB145, cisplatin and BGB IC40 combos (AID 1671461); conditions: drug combinations, stronger effect = higher value;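 further: cells exposed to drugs for 96 hours; 0% = vehicle DMSO and 100% = high DMSO full killing control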
# [16] = growth inhibition of RCMB18 medulloblastoma cells, cell-based, cisplatin and BGB IC40 combos (AID 1671462); conditions: stronger effect = higher value;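 further: cells exposed to compound for four days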
# [17] = growth inhibition of CRL1545 osteosarcoma cells, cell-based, cisplatin and BGB IC20 combos (AID 1671464); conditions: stronger effect = higher value;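 further: cells exposed to compound for 96 hours before readout; 0% = vehicle DMSO and 100% = high DMSO killing control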
# [18] = measured here: combination with BGB IC40, at 0.05 µM
# [19] = measured here: with BGB IC20 combination, at 0.5 µM
# [20] = measured here: with cisplatin IC20 combination, at 0.5 µM
# [21] = measured here: combination with cisplatin, at 0.5 µM
# [22] = measured here: combination with cisplatin, at 5 µM
smiles,measurement,setting,value
O=c1[nH]cnc2c1ncn2C1OC(CO)C(O)C1O (centres undefined),fold change,"[1]; stronger effect = lower value, cell number ratio, induced over uninduced",0.971 (inactive)
same,fold change,[1]; measured here: relative caspase fold change +Dox/-Dox,0.634
same,cell count,"[1]; measured here: total cells with miR-34 induction, stronger effect = lower value",8460
same,cell count,[1]; measured here: total cells without miR-34 induction,8710
same,z-score,"[2]; MELAS cybrid survival, CellTiter-Glo 48 h, stronger effect = higher value",-0.214 (inactive)
same,z-score,"[2]; Rieske KO mouse fibroblast survival, CellTiter-Glo 72 h",-0.0718
same,inhibition,"[3]; at 0.5 µM, stronger effect = higher value",-10.7% (inactive) and -25.9% (inactive)
same,inhibition,"[3]; measured here: combination with BGB IC20, at 0.005 µM",-29.2% and -10.3%
same,inhibition,"[3]; measured here: combination with BGB IC40, at 0.005 µM",-37.9% and -36.7%
same,inhibition,[3]; [18],-34.2% and -41.2%
same,inhibition,"[3]; measured here: combination with cisplatin, at 0.5 µM, stronger effect = higher value",-24.2% and -36.9%
same,inhibition,"[3]; measured here: combination with cisplatin, at 5 µM, stronger effect = higher value",-32.2% and -50.7%
same,inhibition,"[4]; BGB combo, at 5 µM",-71.8% and -17.3%
same,inhibition,[4]; at 0.5 µM,-41% (inactive) and -8.53% (inactive)
same,inhibition,"[4]; cisplatin combo, at 5 µM",-53.5% and 3.12%
same,inhibition,[4]; [19],-43% and -17%
same,inhibition,[4]; [20],-29.3% and -1.72%
same,inhibition,"[4]; single agent, at 5 µM",-56.1% and -7.95%
same,inhibition,"[5]; BGB IC20 combo, at 0.005 µM",-8.62% and -21.3%
same,inhibition,"[5]; BGB IC40 combo, at 0.005 µM",-26.4% and -10.8%
same,inhibition,"[5]; BGB IC40 combo, at 0.05 µM",-29.3% and -11.3%
same,inhibition,[5]; at 0.5 µM,-22.2% (inactive) and -24.4% (inactive)
same,inhibition,"[5]; cisplatin combo, at 0.05 µM",-36% and -15.3%
same,inhibition,"[5]; cisplatin combo, at 0.5 µM",-33.9% and -9.22%
same,inhibition,"[5]; cisplatin combo, at 5 µM",-24.4% and -48%
same,inhibition,"[5]; measured here: 5 uM single agent, at 5 µM",-3.92% and -14.5%
same,inhibition,[6]; at 0.5 µM,-44.3% (inactive) and -17.7% (inactive)
same,inhibition,[6]; [18],-7.53% and -27.6%
same,inhibition,[6]; [21],-65.5% and -12.7%
same,inhibition,[6]; [22],-61.2% and -68.6%
same,inhibition,[7]; at 0.5 µM,-33.2% (inactive) and -8.83% (inactive)
same,inhibition,"[7]; measured here: with BGB IC20, at 0.5 µM",-29.3% and -11.2%
same,inhibition,"[7]; measured here: with BGB IC20, at 5 µM",-15.9% and -25.5%
same,inhibition,"[7]; measured here: with cisplatin IC20, at 0.5 µM",-32% and -10.1%
same,inhibition,"[7]; measured here: with cisplatin IC20, at 5 µM",-20.2% and -47.1%
same,inhibition,"[7]; single agent, at 5 µM",-29.3% and -10.1%
same,inhibition,[8]; at 0.5 µM,-90% (inactive) and -56.6% (inactive)
same,inhibition,"[8]; measured here: combination with BGB at IC20, at 0.5 µM",-87.4% and -18.5%
same,inhibition,"[8]; measured here: combination with cisplatin at IC20, at 0.5 µM",-101% and -96.8%
same,inhibition,[9]; at 0.5 µM,-22.6% (inactive) and -12.7% (inactive)
same,inhibition,"[9]; measured here: combo with BGB at IC20, at 0.5 µM",-22.7% and -11.5%
same,inhibition,"[9]; measured here: combo with cisplatin at IC20, at 0.5 µM",-27.8% and -18.3%
same,inhibition,[10]; at 0.5 µM,-11.2% (inactive) and -3.6% (inactive)
same,inhibition,"[10]; measured here: inhibition with BGB combination, at 0.05 µM",-39.3% and 0.127%
same,inhibition,"[10]; measured here: inhibition with cisplatin combination, at 0.05 µM",-26% and -16.8%
same,inhibition,[11]; at 0.5 µM,-25.5% (inactive) and -18.4% (inactive)
same,inhibition,[11]; [21],-31.3% and -25.6%
same,inhibition,[11]; [22],-22.2% and -17.4%
same,inhibition,[12]; at 0.5 µM,-21.2% (inactive) and -4.5% (inactive)
same,inhibition,"[12]; measured here: BGB combination, at 0.5 µM",-24.8% and -4.38%
same,inhibition,"[12]; measured here: BGB combination, at 5 µM",-28.5% and -13.8%
same,inhibition,"[12]; measured here: cisplatin combination, at 0.5 µM",-29.8% and -11.4%
same,inhibition,"[12]; measured here: cisplatin combination, at 5 µM",-15.5% and -7.72%
same,inhibition,"[13]; BGB combination, concentration series, at 5 µM",-23.4% and 11.7%
same,inhibition,[13]; at 0.5 µM,-19.3% (inactive) and -1.78% (inactive)
same,inhibition,"[13]; cisplatin combination, concentration series, at 5 µM",-16.4% and -23.2%
same,inhibition,[14]; at 0.5 µM,3.07% (inactive) and 14% (inactive)
same,inhibition,"[14]; measured here: combo with BGB IC20, at 0.5 µM",13.9% and 6.47%
same,inhibition,"[14]; measured here: combo with cisplatin IC20, at 0.5 µM",-4.13% and 24.5%
same,inhibition,[15]; at 0.5 µM,-1.88% (inactive) and -23.7% (inactive)
same,inhibition,"[15]; cisplatin combination, at 0.5 µM",-2.01% and -52.6%
same,inhibition,"[15]; cisplatin combination, at 5 µM",-202% and -23.5%
same,inhibition,"[15]; measured here: BGB IC40 combination 0.05 uM, at 0.05 µM",-22.8% and -31.6%
same,inhibition,"[15]; single agent, at 5 µM",-16.1% and -9.19%
same,inhibition,[16]; at 0.5 µM,-14.6% (inactive) and -17.6% (inactive)
same,inhibition,"[16]; cisplatin combo, at 5 µM",-27.4% and -4.56%
same,inhibition,"[16]; measured here: BGB IC40 combination, at 0.05 µM",-8.27% and -1.88%
same,inhibition,[16]; [21],-12.7% and -17.5%
same,inhibition,"[16]; single agent, at 5 µM",-19.5% and -20.5%
same,inhibition,[17]; at 0.5 µM,-5.83% (inactive) and -5.48% (inactive)
same,inhibition,[17]; [19],-50.4% and -16.7%
same,inhibition,[17]; [20],15.1% and -1.52%
same,inhibition,"[17]; single agent, at 0.05 µM",-48.7% and 14.4%
same,inhibition,"[17]; single agent, at 5 µM",-40.4%
